According to PubChem BioAssay (NCI):
About 79,000 compounds went through this panel and 15% of them were active in at least one assay; those are over-represented in the sample as a whole. The source made the active and inactive calls. Cut-off read from the data, not from the text of the source: active = growth inhibition above about 70%; inactive = the rest.

Columns and labels:
[1] = NCI Yeast Anticancer Drug Screen. Data for the rad50 strain (AID 155);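 note: 0% = growth of vehicle-only cultures of the same strain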; conditions: S. cerevisiae rad50 strain growth inhibition, active compounds read high
How it was run: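 Yeast carrying a defined DNA repair defect were exposed to test compounds, and growth was compared with vehicle-treated controls to give percent inhibition.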

[2] = NCI Yeast Anticancer Drug Screen. Data for the mec2-1 strain (AID 157); conditions: S. cerevisiae mec2-1 strain, active compounds read high
How it was run: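 Growth inhibition is read against vehicle-treated controls after compound exposure of the mec2-1 yeast strain, which is defective in DNA damage repair or cell cycle control.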

[3] = NCI Yeast Anticancer Drug Screen. Data for the sgs1 mgt1 strain (AID 161);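 note: 0% = growth of cultures given vehicle only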; conditions: S. cerevisiae sgs1 mgt1 strain, active compounds read high
How it was run: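 Growth of a repair-deficient yeast mutant was monitored after compound treatment and expressed as inhibition relative to vehicle-treated cultures.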

[4] = NCI Yeast Anticancer Drug Screen. Data for the cln2 rad14 strain (AID 165);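 note: 0% = growth equal to vehicle treated cultures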; conditions: S. cerevisiae cln2 rad14 strain, active compounds read high
How it was run: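 Growth inhibition, relative to vehicle-treated controls, is the read-out. The test organism is a yeast strain with defined genetic alterations, cln2 rad14.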

[5] = NCI Yeast Anticancer Drug Screen. Data for the bub3 strain (AID 167); conditions: S. cerevisiae bub3 mutant strain, active compounds read high
How it was run: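 Compounds were applied to a genetically altered yeast strain carrying a cell-cycle control defect. Growth inhibition was scored against vehicle-treated controls.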

[6] = NCI Yeast Anticancer Drug Screen. Data for the mlh1 rad18 strain (AID 175); conditions: S. cerevisiae mlh1 rad18 strain growth inhibition, active compounds read high
How it was run: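 Cells of a genetically altered yeast strain, deficient in DNA damage repair, were treated with compound. Their growth was then compared with that of vehicle-treated cultures to give inhibition.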

[7] = at 5.0 µM (retest, dose inferred, filed as 0.5)
[8] = at 50.0 µM (retest, dose inferred, filed as 5.0)

Measured: growth inhibition

CCCSc1n[nH]c(=S)s1
inactive: [1]; [7] -3% | [1]; [8] 5% | [1]; at 50.0 µM 27% | [2]; [7] 2% | [2]; [8] 30% | [2]; at 50.0 µM 53% | [3]; [7] -1% | [3]; [8] 46% | [4]; [7] -10% | [4]; [8] 29% | [4]; at 50.0 µM 32.6% | [5]; [7] -6% | [5]; [8] 13% | [5]; at 50.0 µM 52% | [6]; [7] -1% | [6]; [8] 15% | [6]; at 50.0 µM 41.7%
active: [3]; at 50.0 µM 73.1%

ClC1(Cl)C(Cl)(Cl)C12c1ccccc1-c1ccccc12
active: [1]; [8] 94% | [1]; at 50.0 µM 98.6% | [2]; [8] 97% | [2]; at 50.0 µM 98.8% | [3]; [8] 98% | [3]; at 50.0 µM 99% | [4]; [8] 95% | [4]; at 50.0 µM 86.8% | [5]; [8] 95% | [5]; at 50.0 µM 98% | [6]; [8] 96% | [6]; at 50.0 µM 98.6%
inactive: [1]; [7] 14% | [2]; [7] -26% | [3]; [7] 15% | [4]; [7] 2% | [5]; [7] 28% | [6]; [7] 29%

O=C(O)c1c[nH]c2cc(Cl)ccc2c1=O
inactive: [1]; [7] 4% | [1]; [8] -5% | [1]; at 50.0 µM -1.55% | [2]; [7] 1% | [2]; [8] 5% | [2]; at 50.0 µM -20.9% | [3]; [7] -8% | [3]; [8] -3% | [3]; at 50.0 µM -22.1% | [4]; [7] 2% | [4]; [8] 1% | [5]; [7] 1% | [5]; [8] -2% | [5]; at 50.0 µM -19.8% | [6]; [7] -1% | [6]; [8] -4% | [6]; at 50.0 µM 12.2%
active: [4]; at 50.0 µM 90.9%

O=C1OC(=O)c2cccc3cccc1c23
active: [1]; [8] 99% | [1]; at 50.0 µM 98.8% | [2]; [8] 99% | [2]; at 50.0 µM 99.1% | [3]; [8] 99% | [3]; at 50.0 µM 98.5% | [4]; [8] 99% | [4]; at 50.0 µM 98.5% | [5]; [8] 99% | [5]; at 50.0 µM 99.5% | [6]; [8] 99% | [6]; at 50.0 µM 98.4%
inactive: [1]; [7] 51% | [2]; [7] 35% | [3]; [7] 19% | [4]; [7] 23% | [5]; [7] 58% | [6]; [7] 57%

CC(=O)N1OC2(C)c3ccccc3C1(C)c1ccccc12
active: [1]; [7] 99% | [1]; [8] 94% | [1]; at 50.0 µM 99.2% | [2]; [7] 99% | [2]; [8] 97% | [2]; at 50.0 µM 99.4% | [3]; [7] 99% | [3]; [8] 96% | [3]; at 50.0 µM 97.9% | [4]; [7] 98% | [4]; [8] 95% | [4]; at 50.0 µM 99.2% | [5]; [7] 99% | [5]; [8] 96% | [5]; at 50.0 µM 99.4% | [6]; [7] 99% | [6]; [8] 95% | [6]; at 50.0 µM 99.1%

CCOc1cc2c(cc1Cc1c(OC)cc(OC)cc1OC)OCO2
inactive: [1]; [7] 5% | [1]; [8] 27% | [1]; at 50.0 µM 46% | [2]; [7] 3% | [2]; [8] 31% | [2]; at 50.0 µM 16.5% | [3]; [7] 8% | [3]; [8] 57% | [4]; [7] 4% | [4]; [8] 30% | [4]; at 50.0 µM 46.8% | [5]; [7] 4% | [5]; [8] 63% | [6]; [7] 7%
active: [3]; at 50.0 µM 88% | [5]; at 50.0 µM 77.8% | [6]; [8] 73% | [6]; at 50.0 µM 83.3%

CN1CCC(OC(=O)c2ccc3ncccc3c2)CC1
active: [4]; at 50.0 µM 85.6%
inactive: [1]; [7] -6% | [1]; [8] 6% | [1]; at 50.0 µM 34.6% | [2]; [7] -2% | [2]; [8] 4% | [2]; at 50.0 µM 26.6% | [3]; [7] -2% | [3]; [8] 13% | [3]; at 50.0 µM 17.6% | [4]; [7] -5% | [4]; [8] 2% | [5]; [7] -4% | [5]; [8] 2% | [5]; at 50.0 µM 33.9% | [6]; [7] -7% | [6]; [8] 7% | [6]; at 50.0 µM 32%

CCCC(C)NCCCCCNc1cc(OC)cc2cccnc12 (configuration not stated)
inactive: [1]; [7] 3% | [1]; [8] 60% | [2]; [7] 2% | [2]; [8] 22% | [2]; at 50.0 µM 48.5% | [3]; [7] 25% | [3]; [8] 62% | [4]; [7] 14% | [4]; [8] 40% | [4]; at 50.0 µM 42% | [5]; [7] 19% | [5]; [8] 61% | [6]; [7] -19% | [6]; [8] 11%
active: [1]; at 50.0 µM 78.8% | [3]; at 50.0 µM 71.6% | [5]; at 50.0 µM 82.2% | [6]; at 50.0 µM 76.5%

CCOC(=O)/C(C#N)=C\c1ccc(N(CCC(=O)O)CCC(=O)O)c(I)c1
inactive: [1]; [7] 1% | [1]; at 50.0 µM -6.7% | [2]; [7] -4% | [2]; at 50.0 µM 33.5% | [3]; [7] 3% | [3]; [8] 37% | [3]; at 50.0 µM -5.3% | [4]; [7] -7% | [4]; at 50.0 µM 53.8% | [5]; [7] 35% | [5]; at 50.0 µM -13.1% | [6]; [7] 10% | [6]; at 50.0 µM -6.35%
active: [1]; [8] 77% | [2]; [8] 77% | [4]; [8] 77% | [5]; [8] 93% | [6]; [8] 77%
